From ChEMBL document CHEMBL1961873, “Compounds: GSK PKIS; Assays: Nanosyn kinase panel” (2012)

Columns and labels:
[1] = system: Proto-oncogene tyrosine-protein kinase receptor Ret (Homo sapiens), P07949 [Y791F]; conditions: at 1 µM
[2] = biological target: Macrophage-stimulating protein receptor (Homo sapiens) (UniProt Q04912); conditions: at 0.1 µM
[3] = biological target: Macrophage-stimulating protein receptor (Homo sapiens) (UniProt Q04912); conditions: at 1 µM
[4] = biological target: Proto-oncogene tyrosine-protein kinase ROS (Homo sapiens) (UniProt P08922); conditions: at 0.1 µM
Chain of Proto-oncogene tyrosine-protein kinase ROS (Homo sapiens) (P08922 whole entry): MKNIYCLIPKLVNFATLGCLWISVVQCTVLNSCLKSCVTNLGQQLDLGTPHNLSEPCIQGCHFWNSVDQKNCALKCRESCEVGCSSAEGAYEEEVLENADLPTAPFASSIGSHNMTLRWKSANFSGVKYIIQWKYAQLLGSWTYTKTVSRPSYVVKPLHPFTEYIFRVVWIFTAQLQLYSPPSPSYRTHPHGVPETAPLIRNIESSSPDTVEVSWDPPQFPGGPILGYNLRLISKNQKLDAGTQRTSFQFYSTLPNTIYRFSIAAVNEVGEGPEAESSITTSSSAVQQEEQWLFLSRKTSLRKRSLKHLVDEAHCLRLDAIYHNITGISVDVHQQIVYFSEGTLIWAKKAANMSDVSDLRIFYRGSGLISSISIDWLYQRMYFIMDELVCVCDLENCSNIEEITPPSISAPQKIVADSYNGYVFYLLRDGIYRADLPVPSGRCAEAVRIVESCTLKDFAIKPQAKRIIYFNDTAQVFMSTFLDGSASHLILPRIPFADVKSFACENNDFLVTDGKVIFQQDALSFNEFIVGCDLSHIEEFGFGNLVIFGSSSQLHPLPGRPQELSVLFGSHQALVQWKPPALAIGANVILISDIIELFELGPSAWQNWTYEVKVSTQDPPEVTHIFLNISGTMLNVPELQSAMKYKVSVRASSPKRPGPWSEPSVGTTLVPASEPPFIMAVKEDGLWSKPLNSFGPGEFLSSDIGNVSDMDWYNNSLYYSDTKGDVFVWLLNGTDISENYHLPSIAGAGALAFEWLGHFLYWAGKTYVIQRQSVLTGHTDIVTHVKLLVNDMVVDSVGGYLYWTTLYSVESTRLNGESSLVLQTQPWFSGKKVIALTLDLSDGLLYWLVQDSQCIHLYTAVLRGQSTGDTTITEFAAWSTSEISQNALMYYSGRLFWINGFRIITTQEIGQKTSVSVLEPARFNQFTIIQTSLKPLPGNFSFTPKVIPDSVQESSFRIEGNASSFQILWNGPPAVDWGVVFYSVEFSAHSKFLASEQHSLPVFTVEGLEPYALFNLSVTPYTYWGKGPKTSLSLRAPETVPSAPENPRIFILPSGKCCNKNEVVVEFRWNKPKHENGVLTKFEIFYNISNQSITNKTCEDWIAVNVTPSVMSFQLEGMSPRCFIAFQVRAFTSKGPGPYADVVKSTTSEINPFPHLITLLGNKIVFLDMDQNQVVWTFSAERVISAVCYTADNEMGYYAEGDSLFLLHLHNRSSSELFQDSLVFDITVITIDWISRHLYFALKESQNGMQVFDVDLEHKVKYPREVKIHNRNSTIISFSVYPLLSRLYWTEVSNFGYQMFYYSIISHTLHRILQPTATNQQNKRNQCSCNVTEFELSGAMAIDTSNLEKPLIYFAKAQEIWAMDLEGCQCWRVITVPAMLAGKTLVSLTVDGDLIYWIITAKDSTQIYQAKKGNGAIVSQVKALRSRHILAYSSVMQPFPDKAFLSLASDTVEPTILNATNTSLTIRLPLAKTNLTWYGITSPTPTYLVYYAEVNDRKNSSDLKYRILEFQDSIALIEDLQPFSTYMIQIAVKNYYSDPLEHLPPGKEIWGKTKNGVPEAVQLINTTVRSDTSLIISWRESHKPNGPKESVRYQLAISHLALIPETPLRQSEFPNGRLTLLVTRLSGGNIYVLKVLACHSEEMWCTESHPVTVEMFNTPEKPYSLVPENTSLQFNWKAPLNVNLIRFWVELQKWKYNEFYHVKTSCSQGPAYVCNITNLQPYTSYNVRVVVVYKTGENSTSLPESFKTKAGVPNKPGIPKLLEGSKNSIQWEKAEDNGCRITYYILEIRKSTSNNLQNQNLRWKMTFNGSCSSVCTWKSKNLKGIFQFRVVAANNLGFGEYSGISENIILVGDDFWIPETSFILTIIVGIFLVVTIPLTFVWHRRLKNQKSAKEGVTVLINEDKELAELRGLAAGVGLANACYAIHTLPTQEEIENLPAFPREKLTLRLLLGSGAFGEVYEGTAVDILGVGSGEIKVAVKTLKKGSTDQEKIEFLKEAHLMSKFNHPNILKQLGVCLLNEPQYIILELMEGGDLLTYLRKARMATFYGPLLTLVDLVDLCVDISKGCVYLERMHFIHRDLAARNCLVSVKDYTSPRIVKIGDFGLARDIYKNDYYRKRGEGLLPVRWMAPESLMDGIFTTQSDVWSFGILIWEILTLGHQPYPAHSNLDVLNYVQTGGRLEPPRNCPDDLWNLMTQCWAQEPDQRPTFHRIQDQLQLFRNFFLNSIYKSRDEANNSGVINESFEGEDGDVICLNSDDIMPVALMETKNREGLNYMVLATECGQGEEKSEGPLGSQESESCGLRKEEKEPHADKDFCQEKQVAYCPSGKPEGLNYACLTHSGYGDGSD

[5] = biological target: Proto-oncogene tyrosine-protein kinase ROS (Homo sapiens) (UniProt P08922); conditions: at 1 µM
[6] = biological target: Proto-oncogene tyrosine-protein kinase Src (Homo sapiens) (UniProt P12931); conditions: at 0.1 µM
Chain of Proto-oncogene tyrosine-protein kinase Src (Homo sapiens) (P12931 2-536 limits assumed): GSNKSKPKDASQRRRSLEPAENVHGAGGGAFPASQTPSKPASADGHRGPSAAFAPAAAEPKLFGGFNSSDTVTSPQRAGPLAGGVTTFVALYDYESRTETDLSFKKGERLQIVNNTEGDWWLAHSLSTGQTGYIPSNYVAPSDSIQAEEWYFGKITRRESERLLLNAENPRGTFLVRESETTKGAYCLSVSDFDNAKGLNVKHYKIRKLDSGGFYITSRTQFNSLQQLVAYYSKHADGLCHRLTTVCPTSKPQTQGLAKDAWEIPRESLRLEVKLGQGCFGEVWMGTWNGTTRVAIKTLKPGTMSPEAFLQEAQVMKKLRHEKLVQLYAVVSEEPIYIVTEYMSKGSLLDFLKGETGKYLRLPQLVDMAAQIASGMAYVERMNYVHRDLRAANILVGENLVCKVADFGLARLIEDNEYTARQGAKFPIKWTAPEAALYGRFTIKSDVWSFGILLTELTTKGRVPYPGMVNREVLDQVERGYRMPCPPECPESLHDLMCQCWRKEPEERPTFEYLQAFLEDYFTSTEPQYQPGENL

[7] = biological target: Proto-oncogene tyrosine-protein kinase Src (Homo sapiens) (UniProt P12931); conditions: at 1 µM
[8] = biological target: Tyrosine-protein kinase Srms (Homo sapiens) (UniProt Q9H3Y6); conditions: at 0.1 µM
[9] = biological target: Tyrosine-protein kinase Srms (Homo sapiens) (UniProt Q9H3Y6); conditions: at 1 µM
[10] = biological target: Tyrosine-protein kinase SYK (Homo sapiens) (UniProt P43405); conditions: at 0.1 µM
[11] = biological target: Tyrosine-protein kinase SYK (Homo sapiens) (UniProt P43405); conditions: at 1 µM
[12] = biological target: T1, Tyrosine-protein kinase Tec (Homo sapiens) (UniProt P42680); conditions: at 0.1 µM
T1 sequence (whole entry): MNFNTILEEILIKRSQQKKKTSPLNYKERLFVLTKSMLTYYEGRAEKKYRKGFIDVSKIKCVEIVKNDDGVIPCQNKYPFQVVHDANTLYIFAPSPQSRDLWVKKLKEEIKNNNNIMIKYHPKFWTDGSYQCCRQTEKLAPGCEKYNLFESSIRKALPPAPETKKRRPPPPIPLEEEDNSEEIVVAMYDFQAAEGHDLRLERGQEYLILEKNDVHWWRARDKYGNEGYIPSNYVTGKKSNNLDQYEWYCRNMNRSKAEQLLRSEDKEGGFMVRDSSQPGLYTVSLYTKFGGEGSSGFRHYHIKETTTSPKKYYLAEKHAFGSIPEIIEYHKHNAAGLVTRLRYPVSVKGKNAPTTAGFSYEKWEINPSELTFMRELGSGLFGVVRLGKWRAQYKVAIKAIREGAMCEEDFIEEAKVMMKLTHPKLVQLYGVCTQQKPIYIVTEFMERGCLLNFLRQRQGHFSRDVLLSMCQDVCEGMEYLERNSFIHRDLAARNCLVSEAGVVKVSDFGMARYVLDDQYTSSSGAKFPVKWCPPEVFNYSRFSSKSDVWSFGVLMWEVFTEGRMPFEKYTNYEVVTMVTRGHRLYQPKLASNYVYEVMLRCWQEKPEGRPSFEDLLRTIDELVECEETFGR

[13] = biological target: T1, Tyrosine-protein kinase Tec (Homo sapiens); conditions: at 1 µM
[14] = biological target: Angiopoietin-1 receptor (Homo sapiens) (UniProt Q02763); conditions: at 0.1 µM
[15] = biological target: Angiopoietin-1 receptor (Homo sapiens) (UniProt Q02763); conditions: at 1 µM
[16] = biological target: T2, Non-receptor tyrosine-protein kinase TNK1 (Homo sapiens) (UniProt Q13470); conditions: at 0.1 µM
T2 sequence (whole entry): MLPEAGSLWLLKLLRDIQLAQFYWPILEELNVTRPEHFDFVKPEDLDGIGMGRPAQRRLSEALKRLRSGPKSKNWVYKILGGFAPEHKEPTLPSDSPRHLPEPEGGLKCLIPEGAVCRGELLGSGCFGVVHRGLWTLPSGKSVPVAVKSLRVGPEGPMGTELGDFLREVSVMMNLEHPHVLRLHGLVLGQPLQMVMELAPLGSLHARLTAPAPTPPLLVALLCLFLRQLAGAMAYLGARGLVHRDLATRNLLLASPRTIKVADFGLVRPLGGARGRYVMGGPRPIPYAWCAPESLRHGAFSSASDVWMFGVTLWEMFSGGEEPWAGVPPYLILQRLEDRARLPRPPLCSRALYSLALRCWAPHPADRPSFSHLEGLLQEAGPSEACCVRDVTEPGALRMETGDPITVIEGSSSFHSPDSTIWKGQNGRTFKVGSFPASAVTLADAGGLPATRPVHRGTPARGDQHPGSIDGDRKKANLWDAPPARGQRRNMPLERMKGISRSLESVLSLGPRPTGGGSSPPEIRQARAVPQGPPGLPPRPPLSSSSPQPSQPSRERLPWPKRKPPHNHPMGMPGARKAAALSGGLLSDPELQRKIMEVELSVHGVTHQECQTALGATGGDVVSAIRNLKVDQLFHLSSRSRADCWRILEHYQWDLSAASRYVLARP

[17] = biological target: T2, Non-receptor tyrosine-protein kinase TNK1 (Homo sapiens); conditions: at 1 µM
[18] = biological target: Activated CDC42 kinase 1 (Homo sapiens) (UniProt Q07912); conditions: at 0.1 µM
Chain of Activated CDC42 kinase 1 (Homo sapiens) (Q07912 whole entry, looked up): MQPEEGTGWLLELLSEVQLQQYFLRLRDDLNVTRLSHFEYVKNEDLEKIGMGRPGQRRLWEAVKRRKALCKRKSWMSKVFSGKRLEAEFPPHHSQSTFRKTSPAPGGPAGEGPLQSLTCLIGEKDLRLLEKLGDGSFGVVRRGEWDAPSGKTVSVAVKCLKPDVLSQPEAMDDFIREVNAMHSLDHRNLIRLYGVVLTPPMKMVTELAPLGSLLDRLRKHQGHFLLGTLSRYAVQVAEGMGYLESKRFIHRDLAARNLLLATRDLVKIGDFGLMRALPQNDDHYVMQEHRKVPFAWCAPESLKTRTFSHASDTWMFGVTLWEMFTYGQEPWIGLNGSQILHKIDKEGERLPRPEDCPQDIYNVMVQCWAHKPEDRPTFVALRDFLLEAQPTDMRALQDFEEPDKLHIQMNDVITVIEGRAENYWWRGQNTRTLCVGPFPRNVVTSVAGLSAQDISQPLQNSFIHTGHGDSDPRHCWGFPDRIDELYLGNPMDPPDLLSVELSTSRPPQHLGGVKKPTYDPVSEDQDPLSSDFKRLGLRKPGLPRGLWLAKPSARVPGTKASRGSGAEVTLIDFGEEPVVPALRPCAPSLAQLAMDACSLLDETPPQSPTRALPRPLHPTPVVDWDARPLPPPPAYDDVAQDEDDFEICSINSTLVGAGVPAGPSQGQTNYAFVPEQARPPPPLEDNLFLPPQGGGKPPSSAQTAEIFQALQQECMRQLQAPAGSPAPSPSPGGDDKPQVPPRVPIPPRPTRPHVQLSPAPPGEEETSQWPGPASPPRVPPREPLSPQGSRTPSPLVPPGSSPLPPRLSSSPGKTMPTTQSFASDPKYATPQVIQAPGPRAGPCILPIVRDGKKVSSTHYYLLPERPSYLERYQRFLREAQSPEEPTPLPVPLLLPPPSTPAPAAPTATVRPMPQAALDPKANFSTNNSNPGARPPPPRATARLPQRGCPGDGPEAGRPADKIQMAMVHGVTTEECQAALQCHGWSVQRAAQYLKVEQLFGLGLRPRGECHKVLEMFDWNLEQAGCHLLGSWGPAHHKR

[19] = biological target: Activated CDC42 kinase 1 (Homo sapiens) (UniProt Q07912); conditions: at 1 µM
[20] = biological target: High affinity nerve growth factor receptor (Homo sapiens) (UniProt P04629); conditions: at 0.1 µM;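 also: each value is a mean of replicate percent inhibition readings against TRKA kinase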
Chain of High affinity nerve growth factor receptor (Homo sapiens) (P04629 33-796 limits assumed): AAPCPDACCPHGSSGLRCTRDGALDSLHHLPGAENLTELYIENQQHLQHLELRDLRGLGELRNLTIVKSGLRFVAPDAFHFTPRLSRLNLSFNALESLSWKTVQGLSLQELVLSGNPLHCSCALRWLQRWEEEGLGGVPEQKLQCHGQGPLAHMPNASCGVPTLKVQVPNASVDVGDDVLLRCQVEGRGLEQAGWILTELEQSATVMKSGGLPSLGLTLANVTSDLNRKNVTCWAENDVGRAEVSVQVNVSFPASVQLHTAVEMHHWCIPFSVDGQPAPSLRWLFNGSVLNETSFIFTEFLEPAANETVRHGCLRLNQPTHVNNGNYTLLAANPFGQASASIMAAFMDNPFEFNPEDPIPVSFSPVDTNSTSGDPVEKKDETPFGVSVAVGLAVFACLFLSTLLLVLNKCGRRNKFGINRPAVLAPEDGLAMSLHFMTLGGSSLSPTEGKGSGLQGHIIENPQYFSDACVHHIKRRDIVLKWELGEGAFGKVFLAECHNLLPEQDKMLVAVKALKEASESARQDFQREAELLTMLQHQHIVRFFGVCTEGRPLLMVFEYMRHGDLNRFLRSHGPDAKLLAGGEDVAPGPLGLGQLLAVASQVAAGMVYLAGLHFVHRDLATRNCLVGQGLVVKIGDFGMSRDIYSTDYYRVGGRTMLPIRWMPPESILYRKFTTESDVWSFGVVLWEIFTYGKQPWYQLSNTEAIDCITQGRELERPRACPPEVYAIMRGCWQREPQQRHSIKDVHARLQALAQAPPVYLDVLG

SMILES	inhibition [1] [%]	inhibition [2] [%]	inhibition [3] [%]	inhibition [4] [%]	inhibition [5] [%]	inhibition [6] [%]	inhibition [7] [%]	inhibition [8] [%]	inhibition [9] [%]	inhibition [10] [%]	inhibition [11] [%]	inhibition [12] [%]	inhibition [13] [%]	inhibition [14] [%]	inhibition [15] [%]	inhibition [16] [%]	inhibition [17] [%]	inhibition [18] [%]	inhibition [19] [%]	inhibition [20] [%]
c1cnn2ncc(-c3ccnc(Nc4ccc5c(c4)OCCO5)n3)c2c1	26.2	4.39	16.8	79.9	82.7	-0.83	32.3	-0.57	1.78	-8.51	13.2	6.85	19.8	3.72	20.5	18.1	64.5	3.29	21.7	5.45
Nc1nc(-c2ccccn2)c(-c2ccc3ncccc3n2)s1	10.2	3.66	6.53	2.94	4.03	0.7	7.78	-0.44	-2.72	-1.33	-0.74	3.91	7.33	2.07	1.68	3.7	5.67	2.33	2.94	3.9
CN(C)c1cc2c(Nc3ccc4nc(Cc5ccccc5)[nH]c4c3)ncnc2cn1	27.9	7.08	3.46	6.18	11.8	-0.18	20.1	1.22	8.06	-5.04	1.5	5.94	11.9	3.86	4.47	6.39	21	1.01	4.65	4.28
O=C(Nc1n[nH]c2nc(-c3ccco3)c(Br)cc12)C1CC1	-2.51	1.47	4.05	3.63	3.03	12.5	14.2	-2.24	-0.3	0.12	-0.45	4.92	9.1	7.26	13.7	2.22	-0.4	0.93	0.24	3.1
O=C1NC(=O)C(c2cccc(Cl)c2)=C1Nc1ccc(O)c(Cl)c1	2.96	-9.4	6	1.16	7.24	3.33	5.62	-0.46	-1.95	1.76	0.79	1.84	1.44	1.54	3.61	0.52	8.8	-0.75	-0.58	-3.23
Cn1cc(C=C2C(=O)Nc3cccnc32)c2ccccc21		3.7	0.13	4.42	10.1	12.8	42.2	-1.82	0.18	3.56	-2.64	2.46	8.75	2.82	5.24	4.27	9.9	0.71	1.72	13.9
CNC(=O)c1cncc(/C=C/c2c(Cl)cccc2Cl)c1	14.9	6.34	-0.69	11.1	11.8	14.3	47.2	1.5	8.71	1.45	1	5.68	23.4	5.91	3.57	8.81	38.8	0.26	11	2.22
COc1cc2ncn(-c3cc(O[C@H](C)c4ccccc4Cl)c(C(N)=O)s3)c2cc1OC	63.8	14.8	17.8	10.7	36.5	7.81	40.7	2.69	6.05	1.76	-0.3	5.59	19.3	12.7	41.7	17.7	70.8	6.31	28.2	1.31
Nc1ncnc2occ(-c3ccc(NC(=O)Nc4cc(C(F)(F)F)cc(C(F)(F)F)c4)cc3)c12	75.6	-3.85	7.91	1.98	15.9	-4.73	24.4	-0.11	-0.05	-5.69	-6.95	3.65	6.33	29.1	77.5	4.85	33.8	1.04	1.13	37.1
N#Cc1c(NC(=O)c2cccc3ccccc23)sc2c1CCCC2	2.2	1.52	3.88	3.2	5.26	12.3	7.06	-0.23	-0.56	-4.41	2.16	2.31	3.43	2.34	6.02	1.31	-2.02	0.12	0.56	3.35
CS(=O)(=O)CCNCc1nc(-c2ccc3ncnc(Nc4ccc(F)c(Cl)c4)c3c2)cs1	31	1.17	-0.2	-1.86	1.3	8.61	9.31	-0.09	1.81	2.81	-0.34	3.79	9.13	7.71	5.89	4.58	27.1	0.19	2.87	3.85
COc1cc(C)c(NC(=O)CN(C)C)cc1Nc1nc(Nc2cccc(F)c2C(N)=O)c2cc[nH]c2n1	2.8	3.91	3.91	79.7	86	11.1	6.65	1.04	1.18	0.17	0.44	1.93	3.64	0.55	0.17	30.8	73.4	1.18	14	2.31
Cc1ccc(C(=O)NC2CCCCC2)cc1-c1ccc(C(=O)NCC2CC2)cc1	23	-5.44	3.46	6.22	7.1	0.23	4.58	2.6	0.74	-0.6	0.52	4.18	5.66	1.79	4.17	0.56	-2.52	2.3	4.5	2.3
CC(=O)Nc1cccc(C#Cc2cncnc2Nc2ccc(OCc3cccc(F)c3)c(Cl)c2)n1	13.9	0.21	0.21	2.41	-0.69	2.96	0.48	1.99	6.25	5.47	-0.2	-0.56	0.51	-1.08	2.93	-0.47	13.1	-0.48	2.35	-4.25
